ER stress surv – ER stress cell death inhibition. CSM14.1 thapsigargin ER stress survival, ATP luminescence. relative survival (cellular ATP), % at 15 µg/mL (by protocol). AID 1010. hit rate 0.33% among 48,000;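 active = survival measured by cellular ATP above 50% at 15 µg/ml in the first screen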;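 also: cell death triggered by about 15 µM thapsigargin; ATP read 24 h after thapsigargin was added; plate controls were thapsigargin with DMSO for no effect and DMSO without thapsigargin for full effect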
* = called active by the depositor. The sample as a whole holds a higher share of hits than the screen did.

SMILES	ER stress surv
Cc1cc(N2C(=O)NC(=O)/C(=C\C=C\c3ccco3)C2=O)ccc1Br	2
CCn1c2ccccc2c2cc(CN3CCN(Cc4ccc(OC)c(Br)c4)CC3)ccc21	2
CCC(=O)N1c2ccccc2NC2=C(C(=O)CC(c3ccccc3)C2)C1c1cccc(Br)c1 (stereo not drawn)	1
CCOC(=O)c1ccc(NC(=O)/C=C/c2ccccc2)cc1	4
COC(=O)c1ccc(OCC(=O)Nc2ncccn2)cc1	11
Cc1ccc(N=C(NOCc2cccc(Br)c2)c2nonc2N)cc1	9
COc1ccc2ccccc2c1C1NN=C(c2ccc(C)cc2)S1 (stereo not drawn)	0
CCOC(=O)C1=C(C)N=c2s/c(=C\c3ccccc3)c(=O)n2C1/C=C/c1ccccc1 (stereo not drawn)	4
CC(=O)Oc1ccc(C(=O)Nc2ccc(C)cc2C(=O)O)cc1	0
Cc1ccc2nsnc2c1NC(=O)COc1ccccc1[N+](=O)[O-]	16
COc1cc(/C=C2/C(=O)NC(=O)N(c3cccc(F)c3)C2=O)ccc1OCc1ccc(C(=O)O)cc1	-1
COc1ccc(C2Nc3ccccc3NC3=C2C(=O)CC(c2ccccc2)C3)cc1OC (stereo not drawn)	7
CC(=O)c1cccc(N2C(=O)C3C4C=CC(C4=C(C)C)C3C2=O)c1 (stereo not drawn)	1
COc1ccc(C(=O)NCCOc2ccccc2F)cc1OC	10
CC(=O)CC(=O)Nc1cc(Cl)ccc1C	65*
CCCOC(=O)C1=C(C)NC2=C(C(=O)CC(c3ccc(OC)cc3)C2)C1c1ccc(OCc2ccccc2)c(OC)c1 (stereo not drawn)	6
CCn1c2ccccc2c2cc(CN3CCN(Cc4cc(OC)c(OC)cc4OC)CC3)ccc21	-6
COc1ccc(C2CC(=O)C3=C(C2)Nc2ccccc2NC3c2cccc(Br)c2)cc1 (stereo not drawn)	25
COc1ccc(C2CC(=O)C3=C(C2)Nc2ccccc2NC3c2cc(OC)c(OC)cc2Br)cc1 (stereo not drawn)	4
CCCCC(=O)Nc1ccc(C(=O)OCCC)cc1	0
O=C1NCc2ccccc2-c2ccccc21	6
COC(=O)C1C(=O)CC(C)(O)C(C(=O)OC)C1c1ccc(Br)cc1 (stereo not drawn)	7
COc1cc2c(cc1NCc1ccncc1)oc1ccccc12	93*
O=C(c1ccncc1)N1CCN(Cc2cccc(Oc3ccccc3)c2)CC1	-2
COc1ccc(C2CC(=O)C3=C(C2)Nc2ccccc2NC3c2ccccc2Br)cc1OC (stereo not drawn)	5
SMILES	ER stress surv
Cc1ccc(P(=O)(CSC(=N)N)c2ccc(C)cc2)cc1	58*
COc1ccc(C2CC(=O)C3=C(C2)Nc2ccccc2NC3c2cccc(Oc3ccccc3)c2)cc1OC (stereo not drawn)	85*
COc1ccc(CN2CCN(C(=O)c3ccc(F)cc3)CC2)cc1OCc1ccccc1	53*
O=C(O)CCN1C(=O)/C(=C/C=C/c2ccc([N+](=O)[O-])cc2)SC1=S	3
CN(C(=O)c1ccc(Cl)cc1)c1ccccc1	17
CC(C1CC1)N1C(=O)C2C(C1=O)C1C=CC2C12CC2 (stereo not drawn)	8
O=C(NCC1CCCO1)/C(=C/c1ccc(-c2ccccc2Cl)o1)NC(=O)c1ccccc1 (stereo not drawn)	87*
O=c1[nH]c(=S)n(-c2ccccc2)c(O)c1/C=C1\C=Nc2ccccc21	9
O=C1CC(Cc2ccc(Cl)cc2)C(=O)N1c1ccc(Cl)c(Cl)c1 (stereo not drawn)	14
CCOc1cc(C2Nc3ccccc3NC3=C2C(=O)CC(c2ccccc2)C3)cc(Br)c1O (stereo not drawn)	35
CCOc1ccc(Nc2nc(-c3c(C)nc4cc(C)ccn34)cs2)cc1	96*
O=S(=O)(NCc1cccnc1)c1ccc(Br)cc1Br	-4
COc1ccc(C2CC(=O)C3=C(C2)Nc2ccccc2NC3c2cccc(Br)c2)cc1OC (stereo not drawn)	122*
CCC(Oc1ccccc1)C(=O)N1CCN(C(c2ccccc2)c2ccccc2)CC1 (stereo not drawn)	47
NC1=C(Nc2ccccc2)C(=O)c2ccccc2C1=O	-9
CCOc1cc(C2C(C(=O)OCC3CCCO3)=C(C)NC3=C2C(=O)CCC3)cc([N+](=O)[O-])c1O (stereo not drawn)	-3
CCn1c2ccccc2c2cc(CN3CCN(Cc4ccc(OC)c(OC)c4OC)CC3)ccc21	-4
CCOC(=O)c1c(NC(=O)COc2ccc(Cl)cc2)sc2c1CCN(C(=O)OCC)C2	5
O=C1CC(c2ccccc2)CC2=C1C(c1ccc(O)cc1)Nc1ccc(C(=O)c3ccccc3)cc1N2 (stereo not drawn)	106*
CC(NC(=O)c1ccccc1)C12CC3CC(CC(C3)C1)C2 (stereo not drawn)	1
Cc1ccc(C(C)C)c(OCC(=O)Nc2cc(C(F)(F)F)ccc2Cl)c1	-2
CCN(CC)C(=O)c1ccc(CN(c2ccc(OC)cc2)S(=O)(=O)c2ccccc2)cc1	124*
CCC(=O)N1c2ccccc2NC2=C(C(=O)CC(c3ccccc3)C2)C1c1cccnc1 (stereo not drawn)	3
O=C(COc1ccc(Cl)cc1Cl)Nc1ccc(S(=O)(=O)N2CCc3ccccc32)cc1	-3
COc1ccc(CN2CCN(C(=O)c3ccc([N+](=O)[O-])cc3)CC2)cc1OCc1ccccc1	72*
SMILES	ER stress surv
COc1ccc(C2=CC(=O)CC(c3ccccc3)C2)cc1 (stereo not drawn)	-1
CN1C(=O)C(=Cc2ccccc2OCc2ccc([N+](=O)[O-])cc2)C(=O)N(C)C1=O	5
COc1ccc(C2Nc3ccccc3NC3=C2C(=O)CC(c2ccc(Cl)cc2)C3)cc1 (stereo not drawn)	8
Cc1ccc2c(c1)NC(c1ccc(F)cc1)C1=C(CC(c3ccccc3)CC1=O)N2 (stereo not drawn)	1
COc1ccccc1CC(=O)Nc1cc(C)ccn1	7
O=C(Cc1ccccc1)NN1C(=O)/C(=C/c2cccs2)SC1=S	-4
COc1ccc(C2CC(=O)C3=C(C2)Nc2ccccc2NC3c2ccc(OCc3ccccc3)c(OC)c2)cc1 (stereo not drawn)	0
CC1=C(C(=O)OCC2CCCO2)C(c2ccc(F)cc2)C2=C(CCCC2=O)N1 (stereo not drawn)	3
N#C/C(=C\c1ccc(-c2ccc(Cl)c(C(=O)O)c2)o1)C(=O)NCC1CCCO1 (stereo not drawn)	12
O=C(c1ccc([N+](=O)[O-])cc1)N1CCN(Cc2cccnc2)CC1	-8
CCOc1cc(C2Nc3ccccc3NC3=C2C(=O)CC(c2ccc(OC)cc2)C3)cc(Cl)c1O (stereo not drawn)	112*
CCc1cc2c(N3CCCCC3)ncnc2s1	-1
O=C1CC(c2ccccc2)CC2=C1C(c1ccccc1Cl)Nc1ccccc1N2 (stereo not drawn)	-5
COc1cccc(CN2CCN(C(=O)C(c3ccccc3)c3ccccc3)CC2)c1OC	10
COc1ccc(C2CC(=O)C3=C(C2)Nc2ccccc2NC3c2cc(OC)c(OC)cc2OC)cc1 (stereo not drawn)	8
Cc1c(NC(=O)c2cc([N+](=O)[O-])ccc2Cl)cccc1-c1nc2ccccc2s1	-3
CCOc1ccc(C(=O)Nc2cccc(NC(=O)c3ccc(F)cc3)c2)cc1	0
COc1ccc(CN2CCN(C(=O)c3cccs3)CC2)cc1OC	-9

High-throughput results deposited in PubChem by Sanford-Burnham Center for Chemical Genomics.
